Where “and” joins values, the source holds several entries; their conditions need not be identical. Equal entries are not always repeated. Where two headings read alike, the source gives them in different places.
Legend:
[1] = test system: CSNK1A1L; conditions: concentration: 1 μM, replicates: in singlicate, n = 1
[2] = test system: CSNK1A1; conditions: concentration: 1 μM, replicates: in singlicate, n = 1
[3] = test system: CSNK1D; conditions: concentration: 1 μM, replicates: in singlicate, n = 1
[4] = test system: CSNK1E; conditions: concentration: 1 μM, replicates: in singlicate, n = 1
[5] = test system: CSNK1G1; conditions: concentration: 1 μM, replicates: in singlicate, n = 1
[6] = test system: CSNK1G2; conditions: concentration: 1 μM, replicates: in singlicate, n = 1
[7] = test system: CSNK1G3; conditions: concentration: 1 μM, replicates: in singlicate, n = 1
[8] = test system: CSNK2A1; conditions: concentration: 1 μM, replicates: in singlicate, n = 1
[9] = test system: CSNK2A2; conditions: concentration: 1 μM, replicates: in singlicate, n = 1
[10] = test system: T1, CTK; conditions: concentration: 1 μM, replicates: in singlicate; n = 1
T1 construct: gene MATK
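Note: KINOMEscan kinase panel screen.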

SMILES | %Inh [1] [%] | %Inh [2] [%] | %Inh [3] [%] | %Inh [4] [%] | %Inh [5] [%] | %Inh [6] [%] | %Inh [7] [%] | %Inh [8] [%] | %Inh [9] [%] | %Inh [10] [%] | %Inh ([1]; 1 µM) | %Inh ([2]; 1 µM) | %Inh ([3]; 1 µM) | %Inh ([4]; 1 µM) | %Inh ([5]; 1 µM) | %Inh ([6]; 1 µM) | %Inh ([7]; 1 µM) | %Inh ([8]; 1 µM) | %Inh ([9]; 1 µM)
CN(C1=C(c2ccccc2)C(=O)NC1=O)c1ccccc1 [SB-334860] | 0 | 0 | 19 | 17 | 7 | 0 | 22 | 1 | 21 | 0 |  |  |  |  |  |  |  |  | 
O=c1cc(N2CCOCC2)nc2n(Cc3cccc(F)c3)ccn12 [GSK2297430] | 18 | 20 | 15 | 35 | 9 | 1 | 13 | 0 | 0 | 0 |  |  |  |  |  |  |  |  | 
c1ccc(-c2n[nH]cc2-c2ccnc3ccccc23)nc1 [GW271431] | 19 | 38 | 60 | 69 | 20 | 0 | 24 | 0 | 23 | 0 |  |  |  |  |  |  |  |  | 
O=C(Nc1n[nH]c2cc(-c3cccc(F)c3)ccc12)C1CC1 [SB-735464] | 10 | 0 | 0 | 0 | 0 | 0 | 0 | 3 | 24 | 49 |  |  |  |  |  |  |  |  | 
O=C1Cc2cc(Nc3nc(NCc4cccc(S(=O)(=O)C(F)(F)F)c4)ncc3C(F)(F)F)ccc2N1 | 0 | 12 | 0 | 0 | 11 | 0 | 0 | 12 | 5 | 5 |  |  |  |  |  |  |  |  | 
NS(=O)(=O)c1cccc(-c2ccc3ncc(N4CCOCC4)nc3c2)c1 [GSK1535721] | 0 | 0 | 16 | 0 | 12 | 0 | 19 | 4 | 18 | 0 |  |  |  |  |  |  |  |  | 
CCCCCc1nc2c(N)ncnc2n1CCCCC [SKF-97255] | 0 | 14 | 0 | 3 | 0 | 0 | 6 | 0 | 28 | 0 |  |  |  |  |  |  |  |  | 
Cc1cccc(Cn2ccn3c(=O)cc(N4CCOCC4)nc23)c1 [GSK2297542] | 18 | 19 | 48 | 55 | 27 | 16 | 25 | 2 | 22 | 0 |  |  |  |  |  |  |  |  | 
Cc1nnc(-c2ccc(C)c(-c3ccc(C(=O)Nc4ccc(NS(C)(=O)=O)cc4)cc3)c2)o1 [GW702865] | 0 | 0 | 14 | 0 | 0 | 15 | 17 | 0 | 15 | 0 |  |  |  |  |  |  |  |  | 
Cc1nnc(-c2ccc3ncc(-c4ccc(S(C)=O)cc4)n3c2)o1 (stereo not shown) | 9 | 7 | 0 | 0 | 24 | 5 | 0 | 0 | 18 | 27 |  |  |  |  |  |  |  |  | 
O=C(NCCCN1CCOCC1)c1cccc(Nc2nccc(Nc3ccc(Oc4ccccc4)cc3)n2)c1 [GW663929] | 0 | 0 | 3 | 0 | 18 | 0 | 11 | 10 | 21 | 11 |  |  |  |  |  |  |  |  | 
Cc1c(Cn2c(C)nn3c(=O)cc(N4CCOC(C)C4)nc23)cccc1C(F)(F)F (stereo not shown) [GSK2344444] | 0 | 0 | 0 | 0 | 0 | 0 | 18 | 12 | 9 | 2 |  |  |  |  |  |  |  |  | 
COc1ccc(Nc2ncc(C#N)c(Nc3ccccc3C(N)=O)n2)cc1N1CCN(C)CC1.Cl [GSK1558669] | 97.3 | 82 | 66 | 78 | 50 | 0 | 27 | 99.7 | 99.9 | 56 |  |  |  |  |  |  |  |  | 
Fc1ccc(-c2ncn(CCCN3CCOCC3)c2-c2ccccn2)cc1 [SB-211742] | 0 | 36 | 10 | 9 | 5 | 0 | 0 | 0 | 0 | 0 |  |  |  |  |  |  |  |  | 
CCc1nc(-c2cccc(C)c2)c(-c2ccnc(NCc3ccccc3)c2)s1 | 11 | 8 | 29 | 8 | 0 | 0 | 0 | 0 | 0 | 17 |  |  |  |  |  |  |  |  | 
NCCNS(=O)(=O)c1ccc(-c2ccnc3[nH]ccc23)cc1 [GSK977617] |  |  |  |  |  |  |  |  |  | 0 | 76% and 61% | 88% and 93.1% | 77% and 70% | 85% and 86% | 20% and 0% | 58% and 24% | 51% and 59% | 72% and 56% | 63% and 56%
Cn1ccc2ncnc(Oc3ccc(NC(=O)Nc4ccncc4)c(Cl)c3)c21 | 0 | 0 | 0 | 0 | 0 | 0 | 0 | 0 | 0 | 0 |  |  |  |  |  |  |  |  | 
CC(C)(CN)c1nc(-c2ccc(Cl)c(O)c2)c(-c2ccncc2)[nH]1.O=C(O)C(F)(F)F [SB-477794] |  |  |  | 99.6 |  |  |  | 0 |  | 0 | 85% and 81% | 96.3% and 93.8% | 97% and 96.6% |  | 0% and 5% | 0% and 7% | 22% and 14% |  | 11% and 0%
Cn1cc(-c2ccc3c(c2)CCN3C(=O)Cc2ccccc2Cl)c2c(N)ncnc21 [GSK2608885] | 0 | 0 | 11 | 87 | 25 | 3 | 20 | 0 | 8 | 18 |  |  |  |  |  |  |  |  | 
CC(=O)Nc1ccc(COc2ccc(Nc3ccnc4cc(-c5ccccn5)ccc34)cc2)cc1.Cl [GW440148] | 0 | 0 | 24 | 33 | 9 | 0 | 29 | 5 | 11 | 3 |  |  |  |  |  |  |  |  | 

SMILES | %Inh [1] [%] | %Inh [2] [%] | %Inh [3] [%] | %Inh [4] [%] | %Inh [5] [%] | %Inh [6] [%] | %Inh [7] [%] | %Inh [8] [%] | %Inh [9] [%] | %Inh [10] [%] | %Inh ([1]; 1 µM) | %Inh ([2]; 1 µM) | %Inh ([3]; 1 µM) | %Inh ([4]; 1 µM) | %Inh ([5]; 1 µM) | %Inh ([6]; 1 µM) | %Inh ([7]; 1 µM) | %Inh ([8]; 1 µM) | %Inh ([9]; 1 µM)
CC(C)(C)n1cnc2c(N)ncnc21 [SKF-97359] | 16 | 40 | 0 | 39 | 0 | 0 | 2 | 0 | 0 | 21 |  |  |  |  |  |  |  |  | 
COc1cc2c(cc1OC[C@@H](O)CO)ncc1c3ccc(C#N)cc3[nH]c21 | 0 | 9 | 0 | 0 | 0 | 0 | 0 | 81 | 93.9 | 18 |  |  |  |  |  |  |  |  | 
CSc1ccc(-c2cc3ncnc(SCC(=O)O)c3s2)cc1 | 11 | 21 | 0 | 0 | 1 | 0 | 0 | 22 | 17 | 14 |  |  |  |  |  |  |  |  | 
c1ccc(-c2cc(-c3c[nH]nc3-c3ccccn3)ccn2)cc1 [GW576604] | 0 | 0 | 38 | 15 | 0 | 1 | 3 | 0 | 15 | 0 |  |  |  |  |  |  |  |  | 
Cl.Oc1cccc(Nc2ccnc3cc(-c4ccncc4)ccc23)c1 [GW494601] | 42 | 55 | 28 | 45 | 40 | 0 | 22 | 0 | 0 | 0 |  |  |  |  |  |  |  |  | 
Cc1cn2c(=O)cc(N3CCOCC3)nc2n1Cc1cccc(Cl)c1Cl [GSK2334006] | 29 | 48 | 43 | 45 | 17 | 6 | 26 | 11 | 18 | 0 |  |  |  |  |  |  |  |  | 
COc1cc2c(cc1OCCN1CCN(C)CC1)ncc1c3ccc(C#N)cc3[nH]c21 | 0 | 0 | 18 | 0 | 0 | 0 | 0 | 73 | 95.2 | 23 |  |  |  |  |  |  |  |  | 
COC(=O)Nc1nc2cc(Oc3ccc(NC(=O)Nc4cc(F)ccc4F)cc3)ccc2[nH]1.Cl [GW701424] | 13 | 0 | 9 | 26 | 0 | 0 | 21 | 0 | 6 | 0 |  |  |  |  |  |  |  |  | 
Fc1ccc(-c2ncn(CCCN3CCOCC3)c2-c2cccnc2)cc1 [SB-211743] | 0 | 22 | 4 | 24 | 0 | 0 | 17 | 0 | 0 | 32 |  |  |  |  |  |  |  |  | 
O=c1cc(N2CCOCC2)nc2n(Cc3cccc4ccccc34)ccn12 [GSK2333389] | 11 | 13 | 42 | 20 | 0 | 0 | 20 | 13 | 0 | 1 |  |  |  |  |  |  |  |  | 
CCn1cnc2c(N)ncnc21 [GW345098] | 14 | 28 | 21 | 55 | 9 | 0 | 16 | 12 | 19 | 51 |  |  |  |  |  |  |  |  | 
O=C(Nc1cccc(-c2nn3ncccc3c2-c2ccnc(Nc3cccc(C(F)(F)F)c3)n2)c1)c1c(F)cccc1F [GSK299495] | 24 | 0 | 12 | 82 | 0 | 0 | 18 | 0 | 0 | 0 |  |  |  |  |  |  |  |  | 
CCc1ccnc(/C=C/c2n[nH]c3cc(Sc4ccccc4C(=O)NC)ccc23)c1 | 0 | 26 | 8 | 0 | 0 | 0 | 0 | 0 | 0 | 0 |  |  |  |  |  |  |  |  | 
O=C(NCCNc1ccnc(Nc2ccc(F)cc2)n1)Nc1ccccc1F [GSK1379880] | 16 | 0 | 11 | 9 | 1 | 0 | 16 | 0 | 3 | 0 |  |  |  |  |  |  |  |  | 
C[C@@H](Oc1cc(-n2cnc3ccc(NC(=O)NC(C)(C)C)cc32)sc1C(N)=O)c1ccccc1Cl [GSK346294] | 6 | 0 | 3 | 19 | 0 | 0 | 32 | 2 | 0 | 0 |  |  |  |  |  |  |  |  | 
COc1ccc(S(=O)(=O)NC2CCN(c3cc(C)nc(Nc4cccc(C#N)c4)n3)CC2)cc1.O=C(O)C(F)(F)F [GSK1653539] | 0 | 0 | 19 | 54 | 12 | 0 | 30 | 0 | 4 | 0 |  |  |  |  |  |  |  |  | 
O=C(c1ccc(-c2cc(-c3c[nH]nc3-c3ccccn3)ccn2)cc1)N1CCOCC1 [GW812171] | 0 | 32 | 49 | 17 | 19 | 0 | 0 | 0 | 0 | 49 |  |  |  |  |  |  |  |  | 
NCC(NC(=O)c1cc(-c2cn[nH]c2)c(-c2ccnc3[nH]ccc23)s1)c1ccccc1.O=C(O)C(F)(F)F.O=C(O)C(F)(F)F (stereo not shown) [GSK1325775] | 87 | 93.3 | 91.9 | 99.4 | 55 | 90 | 81 | 15 | 33 | 0 |  |  |  |  |  |  |  |  | 
Fc1ccc(-c2nn3c(OCC(F)(F)F)cccc3c2-c2ccncc2)cc1 [GW514784] | 35 | 92.9 | 96.4 | 99 | 0 | 0 | 16 | 0 | 0 | 0 |  |  |  |  |  |  |  |  | 
O=c1cc(N2CCOCC2)nc2n(Cc3cccc(C(F)(F)F)c3)ccn12 [GSK2297543] | 16 | 24 | 17 | 0 | 13 | 0 | 8 | 0 | 9 | 0 |  |  |  |  |  |  |  |  | 
